Source: PubChem BioAssay
Calls of active or inactive are those of the source.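 Rule for the calls, unless noted: active = inhibition at or above 50% at 10 µM; inactive = inhibition below 50%.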

Columns and labels:
[1] = inhibitors of TNFa-induced NFkB p65 translocation, primary screen, imaging, HUVEC, MLSMR starter and 10KST1 sets (AID 438;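 active = inhibition above 20% together with a positive visual image hit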;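 note: compound added about 3h40 before a 20 min TNFalpha stimulation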;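 for inhibition: signal is the nuclear over cytoplasmic p65 intensity ratio per well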); conditions: HUVEC TNFa-induced p65 nuclear translocation; cell count: measured here: nuclei count (cytotoxicity indicator), at 2.08 µM; inhibition: at 2 µM, stronger effect = higher value, 0% TNFa-plus-vehicle, 100% no-TNFa wells
[2] = reduction of polyQ htt aggregates in cells – imaging, exon1htt(103Q)mCFP cells, high-content imaging, primary screen (AID 483;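 active = visual image review flags a hit and inhibition of aggregation exceeds 20%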;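 note: compound exposure lasted 3 days before fixation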;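 for nuclei count: percent of the per-plate median nuclei count of sample wells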); conditions: exon1htt(103Q)mCFP cell line, aggregate imaging, at 2 µM; inhibition of aggregation: stronger effect = higher value; nuclei count: measured here: cell count, toxicity
[3] = endothelial E-selectin expression blockers – imaging, HUVEC, immunofluorescence, MLSMR starter and 10KST1 sets, primary screen (AID 487;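 active = visually confirmed hit in the image check and inhibition above 20%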;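 for inhibition: signal is fraction of cell area covered by stained E-selectin grains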;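 for nuclei count: 100% = median nuclei count of all wells on the same plate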); conditions: HUVEC TNFalpha-induced E-selectin immunofluorescence imaging, at 2 µM; inhibition: stronger effect = higher value; nuclei count: measured here: cell number, toxicity
[4] = molecular target: Voltage-gated potassium channel subunit beta-2 (Rattus norvegicus) (UniProt P62483); assay: inhibitors of rat Kvbeta2 reductase activity – biochemical, NADPH fluorescence, primary screen (AID 622;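 active = fluorescence slope higher than the sample average by over 3 SD, cut at about -0.22 in these data, passing the limit was not always enough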;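 note: slope of raw intensity against log time taken from 70 to 1610 s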); conditions: recombinant KvBeta, 4-cyanobenzaldehyde reduction, at 10 µM, stronger effect = higher value
Voltage-gated potassium channel subunit beta-2 (Rattus norvegicus), sequence (P62483 whole entry, looked up): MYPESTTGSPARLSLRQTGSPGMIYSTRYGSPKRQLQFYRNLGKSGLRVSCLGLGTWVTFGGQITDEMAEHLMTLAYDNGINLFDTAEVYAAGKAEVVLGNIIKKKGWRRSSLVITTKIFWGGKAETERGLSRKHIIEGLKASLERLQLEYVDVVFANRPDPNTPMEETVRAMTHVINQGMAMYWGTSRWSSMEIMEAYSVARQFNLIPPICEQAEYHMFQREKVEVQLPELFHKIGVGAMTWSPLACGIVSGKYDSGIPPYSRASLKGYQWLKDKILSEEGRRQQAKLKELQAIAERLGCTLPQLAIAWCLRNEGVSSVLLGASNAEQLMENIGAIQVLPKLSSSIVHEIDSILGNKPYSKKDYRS

[5] = molecular target: Voltage-gated potassium channel subunit beta-2 (Rattus norvegicus) (UniProt P62483); assay: enhancers of rat Kvbeta2 NADPH turnover – biochemical, NADPH fluorescence, primary screen (AID 623;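 active = NADPH fluorescence slope more negative than the mean of all samples by about 3 SD, 99.7% confidence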;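 note: fluorescence intensity change per second fitted from 20 to 320 s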); conditions: Recombinant KvBeta, NADPH fluorescence decrease slope, 10 min; at 10 µM; stronger effect = lower value
[6] = molecular target: Alpha-2C adrenergic receptor (Homo sapiens) (UniProt P18825); assay: compounds altering alpha2C-coupled GIRK flux – cell-based, HEK293 alpha2C/GIRK1/2, thallium flux, primary screen (AID 624;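 active = fluorescence slope after compound addition differing from the mean of all screened samples at 99.7% confidence, in either direction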;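 note: slope of fluorescence ratio to pre-addition baseline per second over 15 to 24 s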); conditions: thallium flux BTC fluorescence, at 10 µM, actives lie on both sides
Alpha-2C adrenergic receptor (Homo sapiens), sequence (P18825 whole entry, looked up): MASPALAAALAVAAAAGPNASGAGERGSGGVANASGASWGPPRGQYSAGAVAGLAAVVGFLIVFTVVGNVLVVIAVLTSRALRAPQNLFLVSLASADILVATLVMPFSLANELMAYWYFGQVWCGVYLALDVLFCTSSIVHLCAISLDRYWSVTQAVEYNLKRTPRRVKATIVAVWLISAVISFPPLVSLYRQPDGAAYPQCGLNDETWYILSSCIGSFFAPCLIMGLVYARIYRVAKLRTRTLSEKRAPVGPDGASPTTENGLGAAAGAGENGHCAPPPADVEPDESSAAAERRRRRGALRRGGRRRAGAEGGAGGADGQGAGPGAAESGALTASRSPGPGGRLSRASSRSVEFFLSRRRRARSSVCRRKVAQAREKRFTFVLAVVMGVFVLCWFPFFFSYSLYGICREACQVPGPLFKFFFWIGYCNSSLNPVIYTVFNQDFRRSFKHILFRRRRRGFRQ

[7] = blockers of RIG-like receptor reporter activation – cell-based, Sendai virus stimulus, luciferase, 10K MLSCN set, TLR/RLR signaling modifier project, primary screen (AID 602276); conditions: HEK293 RL24 IRF3 luciferase reporter, at 10 µM, stronger effect = higher value;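 note: firefly luciferase from ISG56 promoter only with Renilla not read in this screen; 0% = Sendai virus plus DMSO and 100% = medium plus DMSO without virus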
[8] = TLR3 IRF3 reporter activation blockers – cell-based, poly I:C stimulus, luciferase, 10K MLSCN set, primary screen (AID 602277;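 active = inhibition of the reporter signal at or above 50%; inactive = inhibition below 50%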); conditions: HEK293-TLR3 RL24 IRF3 luciferase reporter, at 10 µM, stronger effect = higher value

Row | Compound | cell count [1] | inhibition [1] | inhibition of aggregation [2] | nuclei count [2] | inhibition [3] | nuclei count [3] | fluorescence slope [4] | NADPH fluorescence slope [5] | slope [6] | inhibition [7] | inhibition [8]
1 | CCCCN1C(=O)C2C(C(=O)Nc3cccc(OC)c3)C3C=CC2(O3)C1C(=O)NC1CCCCC1C (stereo not drawn) | 423 | 3.1% (inactive) | 1.7% (inactive) | 109% | -50% (inactive) | 112% | -0.503 (inactive) | -2.7e-05 (inactive) | 0.00569 (inactive) | 14.1% (inactive) | 24.4% (inactive)
2 | Cn1c(=O)[nH]c(=O)c2[nH]c(NCCCN3CCOCC3)nc21 | 572 | 4.8% (inactive) | 8% (inactive) | 92.2% | -36.4% (inactive) | 112% | -0.613 (inactive) | -1.9e-05 (inactive) | 0.00608 (inactive) | 9.97% (inactive) | 14.9% (inactive)
3 | CN(C)c1cc(NC(=O)CN2CCOCC2)c2ccccc2n1 | 863 | 1.2% (inactive) | 6.6% (inactive) | 101% | -75% (inactive) | 131% | -0.549 (inactive) | -3.5e-05 (inactive) | 0.00612 (inactive) | 9.32% (inactive) | 46.3% (inactive)
4 | CN(CC(=O)Nc1ccc2c(c1)OCCO2)S(=O)(=O)c1ccc(Br)s1 | 315 | -1.9% (inactive) | -7.8% (inactive) | 100% | -21% (inactive) | 98.5% | -0.403 (inactive) | -4.9e-05 (inactive) | 0.00399 (inactive) | -3.5% (inactive) | 10.4% (inactive)
5 | C=C(C)Cn1c(-c2ccccc2)nc2ccccc21 | 326 | -5.5% (inactive) | -4.2% (inactive) | 113% | -17.6% (inactive) | 104% | -0.512 (inactive) | -5.5e-05 (inactive) | 0.00476 (inactive) | 14.4% (inactive) | 2.46% (inactive)
6 | COc1ccc(S(=O)(=O)N2CCC(C(=O)NCc3ccco3)CC2)cc1 | 245 | -0.2% (inactive) | 1.8% (inactive) | 99.6% | -290% (inactive) | 114% | -0.418 (inactive) | -2.7e-05 (inactive) | 0.00415 (inactive) | 7.79% (inactive) | 9.56% (inactive)
7 | c1ccc(CNc2c3c(nc4ncnn24)CCCC3)nc1 | 912 | 2.1% (inactive) | -30.3% (inactive) | 102% | -39.1% (inactive) | 111% | -0.542 (inactive) | -9.4e-06 (inactive) | 0.00501 (inactive) | 15.7% (inactive) | 13.9% (inactive)
8 | CC(NS(=O)(=O)c1ccc(F)cc1)C(c1cccs1)N1CCN(C)CC1 (stereo not drawn) | 390 | -3.7% (inactive) | -11.1% (inactive) | 104% | -0.8% (inactive) | 105% | -0.38 (inactive) | -5.1e-05 (inactive) | 0.00473 (inactive) | 0.176% (inactive) | 33% (inactive)
9 | CCOc1ccc(CN2C(=O)c3ccccc3C2C(=O)NCc2cccnc2)cc1 (stereo not drawn) | 500 | -1.1% (inactive) | -9.9% (inactive) | 110% | -52.5% (inactive) | 94.3% | -0.599 (inactive) | -1.6e-05 (inactive) | 0.00638 (inactive) | 8.35% (inactive) | 16.9% (inactive)
10 | Cc1ccc(S(=O)(=O)N2CCCC2C(=O)OCc2nc3ccccc3s2)cc1 (stereo not drawn) | 459 | -1.1% (inactive) | 4.3% (inactive) | 116% | -89% (inactive) | 110% | -0.519 (inactive) | -5.7e-05 (inactive) | 0.00533 (inactive) | 8.31% (inactive) | 25.2% (inactive)
11 | COc1ccc(N(C)C(=O)CCS(=O)(=O)c2cccc3nonc23)c(OC)c1 | 557 | -1.4% (inactive) | -17.3% (inactive) | 121% | -18.3% (inactive) | 125% | -0.488 (inactive) | -0.000205 (inactive) | 0.00467 (inactive) | 4.07% (inactive) | 16.9% (inactive)
12 | COc1cccc2cc(C(=O)C3=C(O)C(=O)N(CCCN4CCOCC4)C3c3ccncc3)oc12 (stereo not drawn) | 463 | 0.9% (inactive) | -8.5% (inactive) | 103% | -14.9% (inactive) | 120% | -0.478 (inactive) | -7.1e-05 (inactive) | 0.00372 (inactive) | -11.8% (inactive) | 10.6% (inactive)
13 | COc1nnc(-c2ccc(C)c(S(=O)(=O)NCCO)c2)c2ccccc12 | 325 | -2.7% (inactive) | 11.7% (inactive) | 75.4% | -17.6% (inactive) | 95.3% | -0.424 (inactive) | 1e-05 (inactive) | 0.0039 (inactive) | 1.8% (inactive) | 28.9% (inactive)
